Our source for the growth values is PubChem BioAssay (NCI).

Holding throughout (test): NCI-60 one-dose screen, 48 h (100 = growth as untreated, 0 = no growth, -100 = all killed)
What all share (settings): 10 µM unless noted

For assay [1], the system named is DU-145 prostate.
For assay [2], the system named is MALME-3M melanoma.
Assay [3] deals with MDA-MB-231 breast.
Assay [4] deals with RXF 393 renal.
Assay [5] has as its system SF-268 CNS.
Assay [6] has as its system SF-295 CNS.
Assay [7] has as its system SF-539 CNS.
For assay [8], the system named is UACC-257 melanoma.
The subject of assay [9] is M14 melanoma.
In assay [10] the test system is HCT-15 colon.
Assay [11] relates to HT29 colon.
The test system of assay [12] is SNB-75 CNS.
Assay [13] concerns SNB-19 CNS.
Assay [14] concerns U251 CNS.
Assay [15] concerns PC-3 prostate.
Assay [16] relates to SK-MEL-5 melanoma.
Assay [17] relates to UACC-62 melanoma.
The test system of assay [18] is LOX IMVI melanoma.
The subject of assay [19] is SK-MEL-28 melanoma.

Molecules are shown by their SMILES. Compounds without any hit were thinned out: in the full panel of roughly 83,000, 20% have a hit.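 For each line, cells grew in 96-well plates with the test compound present at a single concentration for 48 hours.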 Values without a mark were called inactive. Calls of active or inactive are those of the source. How the source made its calls: active means growth percent below 10; inactive means the rest.

Consider `O=C(Nc1ccccc1Cl)c1c[nH]c(=O)c(-c2ccc(N3CCCOC4(CC4)C3)cc2)c1`, for which the growth in [1] was 77.6%; in assay [2], 70%; in assay [3], 77.7%; in assay [4] it was 81.2%; in [5] it was 69.8%; in assay [6] it was 55.3%. Further, the growth in [7] was 76%; in assay [8], 38%; in [9], 74.9%; in [10] it was 78.8%; in assay [11], 70.5%; in assay [12], 73%. The growth in assay [13] is 72.4%; in assay [14], 75.9%; in assay [15] it was 57.5%; in assay [16], 8.08% (active); in assay [17] it was 63.5%; in assay [18], 46.7%. Moreover, the growth in assay [19] is 78.4%.

As to `COc1cc(/C=C/C(=O)N2CCC=CC2=O)cc(OC)c1OC`, the growth in assay [1] was 43.5%; in assay [2], 10.5%; in assay [3] it was 45.9%; in assay [4], 9.03% (active); in assay [5], 85.1%; in assay [6], 94.1%. In addition, the growth in [7] is 29.6%; in assay [8], 66.4%; in assay [9], 55.7%; in assay [10], 1.7% (active); in assay [11] it was 23.2%; in [12], 75.7%. Besides, the growth is 72.9% in [13]; 68.3% in assay [14]; 79.7% in [15]; 73.8% in [16]; 40.8% in [17]; 10.2% in assay [18]. The growth in [19] is 56%.

Consider `CCOc1cccc(Nc2nc(N)nc3[nH]c4ccc(O)cc4c23)c1`, for which the growth in assay [1] is 49%; in [2], 96.9%; in [3], 54.8%; in [4], 43%; in [5], 44.6%; in [6], 68.1%. Besides, the growth in [7] was 81.4%; in [8], 88.6%; in assay [9], 75.3%; in [10], 85.4%; in [11], 93.3%; in [12] it was 46.1%. Besides, the growth in [13] is 70.1%; in assay [14], 79.7%; in assay [16] it was 54.4%; in [17], 73.8%; in assay [18], 36.7%; in assay [19], 89.3%.

As for `CCCCNC(=O)Oc1ccc(/C(=C(/CC)Cc2ccccc2)c2ccc(OCCCN(C)C)cc2)cc1`, the growth in assay [1] was 89.2%; in assay [2], 93.4%; in [3], 78.9%; in assay [4], 70.7%; in assay [5], 77.8%; in assay [6], 94.9%. Further, the growth in assay [7] was 88.5%; in assay [8] it was 104%; in [9] it was 81.8%; in assay [10] it was 57.7%; in [12] it was 75.5%; in [13] it was 90.7%. Moreover, the growth is 68.9% in assay [14]; 81.2% in assay [15]; 84.5% in assay [16]; 106% in [17]; 59% in [18]; 95.9% in assay [19].

`CCc1c2cc(Cl)ccc2n2cc(Cc3ccccc3)[nH]c(=O)c12`: the growth was 104% in assay [1]; 85.3% in assay [2]; 97.4% in assay [3]; 116% in assay [4]; 95.4% in [5]; 98.1% in [6]. The growth in assay [7] is 103%; in assay [8], 104%; in assay [9] it was 99.9%; in assay [10] it was 98.9%; in [11], 110%; in assay [12], 96.9%. Further, the growth was 104% in assay [13]; 99.5% in [14]; 97.4% in assay [15]; 104% in assay [16]; 98.2% in [17]; 98.2% in [18]. Besides, in assay [19], the growth was 107%.

In the case of `COc1ccccc1S(=O)(=O)Nc1ccc2c3c(cc(-c4cnn(C)c4)nc13)C(=O)N2C`, the growth is 64.2% in assay [1]; 51.2% in assay [2]; 40.7% in assay [3]; 40.2% in [4]; 59.8% in assay [5]; 35.1% in [6]. Also, the growth in assay [7] is 34.6%; in assay [8] it was 44.8%; in assay [9], 42.6%; in assay [10], 27.6%; in assay [11], 18%; in assay [12], 26.6%. The growth is 50% in assay [13]; 52% in assay [14]; 29.5% in [16]; 18.2% in assay [17]; 10.4% in assay [18]; 63.1% in assay [19].

`O=c1c(-c2ccc3c(c2)OCO3)coc2c(CO)c(O)ccc12`: the growth in [1] is -20.8% (active); in assay [2], -45.1% (active); in assay [3], -33.6% (active); in assay [4], -84% (active); in assay [5] it was -43.3% (active); in assay [6], 3.29% (active). Also, the growth is -9.82% (active) in assay [7]; 9.01% (active) in assay [8]; 45% in assay [9]; 12.6% in assay [10]; 86.1% in [11]; -5.16% (active) in assay [12]. The growth in assay [13] is 13.5%; in assay [15], -52.4% (active); in assay [16] it was 5.73% (active); in assay [17], -53.1% (active); in assay [18], -43.6% (active); in [19], 40.3%.

In the case of `CCCc1nn2c(CCC(=O)c3nc4ccc([N+](=O)[O-])cc4[nH]3)nnc2s1`, the growth in assay [1] is 108%; in assay [2] it was 105%; in assay [3], 95.9%; in assay [4] it was 114%; in [5], 100%; in assay [6], 104%. Further, the growth was 103% in assay [7]; 113% in assay [8]; 99.6% in assay [9]; 100% in assay [10]; 106% in [11]; 97.2% in assay [12]. The growth in [13] is 109%; in [14], 108%; in [15] it was 100%; in [16], 119%; in [17] it was 98.7%; in assay [18], 95.5%. Further, in assay [19], the growth is 103%.

With `COc1ccc(C(=O)Cn2cnc3c(Nc4cc(C(=O)Nc5ccc(N6CCN(CCO)CC6)cc5)ccc4C)ncnc32)cc1`, the growth is 105% in assay [1]; 116% in assay [2]; 110% in assay [3]; 113% in [4]; 98.6% in [5]; 93.2% in assay [6]. Also, the growth was 98.2% in assay [7]; 104% in [8]; 95.3% in assay [9]; 102% in assay [10]; 101% in assay [11]; 79.4% in assay [12]. In addition, the growth in assay [13] is 108%; in [14] it was 105%; in assay [15], 105%; in assay [16], 102%; in assay [17] it was 104%; in [18], 94.2%. In addition, in assay [19], the growth is 105%.

With `CN(C)c1ncc(C#Cc2c(F)cccc2F)c2ccccc12`, the growth was 97.4% in [1]; 113% in assay [2]; 80.2% in assay [3]; 93.2% in assay [4]; 87.2% in [5]; 102% in assay [6]. Also, the growth was 94.5% in assay [7]; 99% in assay [8]; 86.3% in assay [9]; 88.1% in assay [10]; 70.6% in assay [11]; 108% in [12]. Also, the growth in assay [13] is 88.8%; in assay [14] it was 80%; in assay [15], 75.7%; in assay [16], 83.5%; in [17], 71.4%; in assay [18], 85.2%. The growth in assay [19] is 102%.

For the molecule `COc1cc2ncnc(Oc3ccc(NC(=O)Nc4ccc(C5(C#N)CCCC5)cc4)c4ccccc34)c2cc1OC`, the growth in assay [1] is 57.7%; in assay [2], 31.3%; in [3], 43.6%; in [4], 14.9%; in [5], 27%; in [6], 13.7%. Also, the growth in assay [7] is 64.7%; in [8] it was 94.8%; in [9], 47.3%; in [10], 74.5%; in [11], 35%; in assay [12], 36.1%. The growth was 36.7% in [13]; -49.3% (active) in assay [14]; 56.8% in [15]; 50.2% in [16]; 40% in assay [17]; 47.7% in [18]. In [19], the growth was 64.1%.

For `Clc1ccc2c(NCCNc3nc(Cl)nc4ccccc34)ccnc2c1`, the growth in assay [1] was -3.33% (active); in assay [2], -87.3% (active); in assay [3], -87.8% (active); in assay [4], -77.2% (active); in assay [5], -58.1% (active); in assay [6], -76.7% (active). For the same molecule, the growth is -84% (active) in [7]; 91.1% in assay [8]; -89.1% (active) in assay [9]; -67.5% (active) in assay [10]; -91.5% (active) in [11]; -93.1% (active) in assay [12]. Besides, the growth was -49.9% (active) in [13]; -92.1% (active) in [14]; -99.2% (active) in [16]; -89.6% (active) in [17]; -89.4% (active) in [18]; -78.7% (active) in [19].

On to `CCOc1ccccc1C(=O)N1CCN(c2cc(Cl)cc(Cl)c2)CC1`, for which the growth in [1] was 8.76% (active); in [2] it was 45.3%; in assay [3] it was 6.62% (active); in assay [4], 40.9%; in assay [5] it was 30%; in [6] it was 17.9%. Further, the growth was -4.39% (active) in assay [7]; 51.1% in assay [8]; -23.3% (active) in [9]; 11.2% in assay [10]; -27.4% (active) in assay [11]; 34.3% in assay [12]. Moreover, the growth in assay [13] was 24%; in assay [14], 12.5%; in assay [15] it was 10.6%; in assay [16], -44.1% (active); in assay [17] it was 19.5%; in [18], 17.7%. In addition, in assay [19], the growth was 54.7%.
